Screens (PubChem)
EP2 modulator: EP2 receptor modulators, cAMP readout, primary screen, cell-based, HTRF cAMP, PGE2 stimulation | Prostaglandin E2 receptor EP2 subtype (Homo sapiens), P43116 | EP2-expressing cells, cAMP HTRF FRET, PGE2 co-stimulation | induction, % at 25 µM | 260,000 compounds, 0.83% hits | AID 940, 2007;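 active = compounds whose cAMP rise, as percent of the full-agonist control response, exceeds 60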;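 also: rat C6 glioma line stably carrying human EP2 under a CMV promoter; the protocol text gives 20 µM as final concentration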
Hck-Nef inh: inhibitors of Nef-activated human Hck kinase, primary screen, biochemical, Z-Lyte FRET, 384-well, Hck-YEEI | 220,000 compounds, 0.68% hits | Tyrosine-protein kinase HCK (Homo sapiens), P08631 | inhibition, % at 20 µM | Recombinant Hck-YEEI plus Nef, Z-Lyte FRET kinase assay;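 active = Hck-Nef kinase inhibition above about 50%, limit read from the data; inactive = inhibition below that limit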
Target sequence (P08631 whole entry, looked up): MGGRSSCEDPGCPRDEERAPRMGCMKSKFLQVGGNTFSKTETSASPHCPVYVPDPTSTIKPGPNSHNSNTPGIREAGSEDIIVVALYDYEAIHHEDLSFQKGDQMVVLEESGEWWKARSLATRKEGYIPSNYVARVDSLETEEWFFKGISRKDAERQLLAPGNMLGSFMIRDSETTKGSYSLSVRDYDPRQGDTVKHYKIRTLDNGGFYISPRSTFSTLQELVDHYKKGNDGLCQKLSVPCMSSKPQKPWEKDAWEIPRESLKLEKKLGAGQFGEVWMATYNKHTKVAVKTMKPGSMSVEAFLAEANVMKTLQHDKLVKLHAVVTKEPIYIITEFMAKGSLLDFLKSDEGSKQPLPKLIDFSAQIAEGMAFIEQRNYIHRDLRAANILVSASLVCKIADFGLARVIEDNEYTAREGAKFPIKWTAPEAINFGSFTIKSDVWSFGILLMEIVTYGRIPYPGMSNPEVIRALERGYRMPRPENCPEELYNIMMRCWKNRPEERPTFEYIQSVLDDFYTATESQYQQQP
Arbovirus inh: antivirals against arbovirus infection, primary screen, cell-based, full library, 10K replicate subset. AID 1251, 2008. inhibition, % at 10 µM. 200,000 compounds, 0.37% hits. arbovirus infection cell-based antiviral screen; in the data active = inhibition above about 30%
PGE2 EP2 inh: human EP2 receptor antagonists, primary screen, TR-FRET cAMP, C6 glioma cells; Prostaglandin E2 receptor EP2 subtype (Homo sapiens), P43116; C6 glioma cells expressing human EP2; cells stimulated with saturating PGE2; inhibition, % at 25 µM; 260,000 compounds, 0.52% hits; AID 1422, 2008;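 active = percent inhibition above 40 after rounding to a whole number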;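 also: rat C6 glioma host cells with rolipram phosphodiesterase inhibitor present; the protocol text gives 20 µM as final concentration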
p97 ATPase inh: inhibitors of human p97 ATPase, primary screen, biochemical; AID 1481, 2009; Transitional endoplasmic reticulum ATPase (Homo sapiens), P55072; 220,000 compounds, 0.42% hits; recombinant p97 ATPase, Kinase-Glo ATP luminescence, 3 h; inhibition, % at 8 µM; in the data active = inhibition above about 15%
Hck Nef conf: retest of Hck:Nef kinase inhibitor hits, confirmation, biochemical, Z-Lyte FRET, 384-well, p-Tyr peptide counterscreen; shares compounds with Hck-Nef inh; Recombinant Hck-YEEI:Nef, Z-Lyte FRET kinase assay; calls only at 10 µM; 1,300 compounds, 28% hits;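 active = average inhibition of at least 50%, with Z-scores no higher than 3 in both the phospho-tyrosine peptide and fluorescence counterscreens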
Hits are given with their value. Compounds with a hit are over-represented: about 2.4% of the library has one in this group of screens.

`COC(=O)CCCCCN1C(=O)/C(=C\c2ccncc2)SC1=S` gave EP2 modulator inactive, Hck-Nef inh inactive, PGE2 EP2 inh 51 and p97 ATPase inh inactive.
Screening COc1ccc(-c2oc3ncnc(NCCN4CCOCC4)c3c2-c2ccc(OC)cc2)cc1 returned Hck-Nef inh 66, Arbovirus inh inactive, PGE2 EP2 inh inactive, p97 ATPase inh inactive and Hck Nef conf active.
`Cc1cccc(CSCc2nc3ccccc3[nH]2)c1` gave EP2 modulator inactive and PGE2 EP2 inh inactive.
CCc1ccc(CN(CCCn2ccnc2)Cc2ccc(C)s2)o1 was read as EP2 modulator inactive and PGE2 EP2 inh inactive.
For CC(=O)N1CCCc2cc(C(O)CN3CCN(c4ccccn4)CC3)ccc21 (stereo unspecified) the results were EP2 modulator inactive and PGE2 EP2 inh inactive.
For CC(=O)Nc1cccc(NC(=O)CSc2nc(C(C)C)nc3ccccc23)c1 the results were EP2 modulator inactive and PGE2 EP2 inh inactive.
Screening Cc1noc(-c2ccccc2OC(=O)c2ccccc2)n1 returned EP2 modulator 64, Hck-Nef inh inactive, Arbovirus inh inactive, PGE2 EP2 inh inactive and p97 ATPase inh inactive.
O=C(c1cccs1)N1N=C(c2ccccc2)CC1c1ccccc1 (stereo unspecified) was read as EP2 modulator 63.2, Hck-Nef inh inactive, Arbovirus inh inactive, PGE2 EP2 inh inactive and p97 ATPase inh inactive.
For Cc1cccc(C(=O)Nc2cccc(NC(=O)CSc3nnc(-c4cccnc4)n3C)c2)c1 the results were EP2 modulator inactive and PGE2 EP2 inh inactive.
Screening COc1ccc(OC)c(/C=N\NC(=O)CC(=O)NCCc2ccccc2)c1 returned EP2 modulator inactive, Hck-Nef inh inactive, Arbovirus inh 31.4, PGE2 EP2 inh inactive and p97 ATPase inh inactive.
Screening O=C(c1ccco1)N(Cc1ccc2c(c1)OCO2)Cc1cc2cc3c(cc2[nH]c1=O)OCO3 returned EP2 modulator inactive, Hck-Nef inh 126, PGE2 EP2 inh inactive, p97 ATPase inh inactive and Hck Nef conf inactive.
`Cc1ccc(S(=O)(=O)N2c3ccccc3OCC2c2ccccc2)cc1` (stereo unspecified) gave EP2 modulator inactive, Hck-Nef inh inactive, Arbovirus inh inactive, PGE2 EP2 inh inactive and p97 ATPase inh inactive.
CCCCOc1ccc(C(O)C(CN2CCOCC2)c2ccccc2)cc1 (stereo unspecified) was read as EP2 modulator inactive, Hck-Nef inh inactive, PGE2 EP2 inh inactive and p97 ATPase inh inactive.
Screening Nc1c(C(=O)NCCc2ccccc2)sc2nc(N3CCOCC3)c3c(c12)CCCC3 returned EP2 modulator inactive, Hck-Nef inh inactive, Arbovirus inh inactive, PGE2 EP2 inh inactive and p97 ATPase inh inactive.
`CCCC(c1nnnn1C(C)(C)C)N(Cc1cc2cc(C)ccc2[nH]c1=O)C1CCCCC1` (stereo unspecified) gave EP2 modulator 65.9 and PGE2 EP2 inh inactive.
`CCOc1ccccc1NC(=S)Nc1ncccc1C` gave EP2 modulator inactive, Hck-Nef inh inactive, Arbovirus inh inactive, PGE2 EP2 inh 41 and p97 ATPase inh inactive.
`CCOC(=O)NCCOC(=O)Nc1ccc(Cl)cc1` gave EP2 modulator inactive, Hck-Nef inh 58.3, Arbovirus inh inactive, PGE2 EP2 inh inactive, p97 ATPase inh inactive and Hck Nef conf inactive.
Screening Clc1cccc(Cl)c1CSc1cc2c(nn1)-c1ccccc1CC2 returned EP2 modulator inactive, Hck-Nef inh inactive, Arbovirus inh inactive, PGE2 EP2 inh inactive and p97 ATPase inh inactive.
Cc1ccc(-c2csc(NC(=O)/C=C/c3ccco3)c2C(=O)O)cc1 was read as EP2 modulator inactive, Hck-Nef inh 52, Arbovirus inh 71, PGE2 EP2 inh inactive and p97 ATPase inh inactive.
For Cc1c(Br)c(=O)oc2c(Br)c(O)ccc12 the results were EP2 modulator inactive, Hck-Nef inh 71.3, Arbovirus inh inactive, PGE2 EP2 inh inactive, p97 ATPase inh inactive and Hck Nef conf inactive.
`COc1ccc(C(c2nnnn2C2CCCCC2)N2CCN(c3ccccc3F)CC2)cc1OC` (stereo unspecified) gave EP2 modulator inactive and PGE2 EP2 inh inactive.
